Screening data as filed in PubChem BioAssay.
BaF3 tox – parental Ba/F3 viability inhibition as JAK2V617F counter-screen. CellTiter-Glo ATP luminescence. inhibition, % at 5.6 µM. 220,000 tested, 1.1% active. AID 1486;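 active means inhibition above a per-campaign cutoff, the mean inhibition of all tested compounds plus 3 SD, cut at about 27% in these data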;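 further: 0% = DMSO wells and 100% = JAK Inhibitor I control wells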
KLF5 inh – suppresses KLF5 promoter-driven expression; DLD-1 KLF5 promoter-luciferase reporter, luminescence; AID 1700; 290,000 tested, 0.23% active; inhibition, % at 5 µM;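 active means inhibition above a per-plate limit of that plate's mean compound inhibition plus 3 SD, cut at about 60% in these data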;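 further: 0% = DMSO wells and 100% = LY294002 at 200 µM; higher means less KLF5 promoter-driven luciferase light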
aSyn UTR inh – 5' untranslated region of α-synuclein, MLPCN primary screen; alpha-synuclein 5'UTR reporter, inhibitor activity; inhibition, % (tested at 7.5 µM); 300,000 tested, 0.82% active; AID 1813; in the data active means inhibition above about 60%; inconclusive means no clear call, values can overlap the other calls;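 further: H4 neuroglioblastoma cells stably carrying SNCA 5'UTR luciferase fusion; 0% = DMSO wells and 100% = positive control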
APP 5UTR inh – APP translation inhibition | AID 1285 | inhibition, % at 2 µM | SH-SY5Y APP 5'UTR-luciferase reporter, luminescence | 190,000 tested, 0.82% active;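 active means inhibition above a set limit, derived from the sample mean plus 3 SD, cut at about 45% in these data; inconclusive means one replicate passes the limit while the other fails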
Ba/F3 V617F tox – reduce viability of Ba/F3 cells dependent on JAK2V617F. Ba/F3 EpoR-JAK2V617F viability, ATP luminescence. inhibition, % at 5.6 µM. 220,000 tested, 1.1% active. AID 1446;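 active means inhibition above the campaign mean plus 3 SD over all tested compounds, cut at about 24% in these data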;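 further: cytokine-independent growth of Ba/F3 cells driven by EpoR plus mutant JAK2; 0% = DMSO-treated cells and 100% = JAK inhibitor I control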
IEC-6 tox – IEC-6 cytotoxicity, counter-screen for KLF5 inhibitors; luminescence viability; inhibition, % at 5 µM; 290,000 tested, 0.78% active; AID 1825; in the data active means inhibition above about 22%;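 further: 0% = plate median of test compound wells and 100% = cytotoxic reference compound wells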
Starred values were filed as active, the others as inactive; ? = inconclusive; nt = no result shown. An excerpt weighted towards active compounds, which were near 2.2% of everything screened.

SMILES	BaF3 tox	KLF5 inh	aSyn UTR inh	APP 5UTR inh	Ba/F3 V617F tox	IEC-6 tox
Cc1ccc(CSc2nc3ccccc3cc2C=O)cc1	2.6	6.5	93.4*	94.2*	2.3	-2.5
CCCCn1c(N)c(N(CCOC)C(=O)c2cc(C)oc2C)c(=O)[nH]c1=O	nt	nt	-10.0	nt	nt	nt
CN(C)c1ccc(CCc2ccc(N)cc2)cc1	nt	nt	84.1*	nt	nt	nt
O=C(c1cc(C2CC2)on1)N1CCCC(N2CCN(c3ccc(F)cc3)CC2)C1 (centres undefined)	nt	-23.1	-8.6	nt	nt	7.2
Cc1[nH]c2ccc(F)cc2c1CCN(Cc1cccnc1)C(=S)Nc1cccc(F)c1	28.4*	-13.4	17.7	-15.3	31.1*	4.3
O=[N+]([O-])c1ccc(C[n+]2cccc3ccccc32)cc1	-1.0	-17.1	10.1	-19.8	0.1	3.9
CCn1cc(C(=O)NCc2ccco2)c(=O)c2cc(S(=O)(=O)N3CC(C)CC(C)C3)ccc21 (centres undefined)	10.5	-4.2	81.9*	38.9	9.8	10.0
COc1nccc(-c2ccc(F)cc2)c1C#N	3.6	-33.3	6.1	-0.2	0.2	-3.4
COc1ccc(-c2[nH]ncc2CN2CCN(c3ccc(F)cc3)CC2)cc1	-1.1	-7.9	15.6	nt	-2.7	-3.2
CCn1c(O)c(/C=C2\C=NN=C2c2ccccc2)sc1=S	3.9	-20.5	67.0*	nt	-2.5	2.1
COc1cccc(CC(NC(C)=O)C(=O)NC2CCN(C(=O)C3CC3)CC2)c1OC (centres undefined)	1.8	-41.0	-11.1	3.4	-1.7	-3.1
Cc1ccc(NC(=S)NC(=O)c2ccc(F)cc2)cc1S(=O)(=O)Nc1cccc(Cl)c1	7.2	26.3	81.3*	-5.6	2.5	11.0
O=C(CNC(=O)C(c1ccccc1)c1ccccc1)N/N=C/c1cccnc1	2.4	-23.8	-6.0	nt	0.5	3.5
Cc1cccc(NC(=O)COC(=O)c2cccc3c2C(=O)c2ccccc2C3=O)c1C	1.9	-10.3	29.6	4.9	-3.3	1.2
Cc1cccc(-n2ncc3c2CCCC3NC(=O)CCN2CCCO2)c1C (centres undefined)	nt	-13.5	3.7	nt	nt	4.2
Cc1ccc(C(=O)NNC(=O)CCCN2C(=O)/C(=C/c3ccccc3Cl)SC2=S)cc1	9.3	-9.8	68.5*	25.1	3.3	-5.1
CCN(C(=O)C(C)OC(=O)CCCNC(=O)c1ccc(Cl)cc1)c1ccccc1 (centres undefined)	nt	nt	4.1	nt	nt	nt
Fc1cccc(NC(=S)NCc2ccccc2Cl)c1	-0.4	-7.0	16.9	nt	2.6	-1.3
CC(=O)c1sc(Nc2nc(C)cc(C)n2)nc1C	2.2	-13.3	-28.5	82.7*	-2.2	4.2
CCOc1ccc(-n2c(-c3ccccc3)c[n+]3c2CCC3)cc1	68.4*	-12.6	-13.2	21.5	79.0*	19.5
CCc1c(C)nc2ncnn2c1Nc1ccc(C)cc1	nt	-13.7	13.5	nt	nt	9.5
CC(=O)Nc1ccc(C2=NN(Cc3nnc(-c4ccccc4)o3)C(=O)SC2)cc1	6.0	-9.1	12.6	-7.2	-1.4	3.9
O=C(CSCc1c(F)cccc1F)Nc1ccccc1	nt	-34.3	-116.4	nt	nt	-2.1
Cn1c(=O)c(Cc2ccccc2)c(O)c2ccccc21	3.8	-57.2	6.1	43.6	-2.0	-2.0
CN1CCN(c2ccc(C(=O)NC3CCCCC3)cc2[N+](=O)[O-])CC1	3.9	-26.1	-9.8	6.2	0.7	-1.9
SMILES	BaF3 tox	KLF5 inh	aSyn UTR inh	APP 5UTR inh	Ba/F3 V617F tox	IEC-6 tox
O=C(NCC1CCCO1)c1ccc(N2CCCCC2)c([N+](=O)[O-])c1 (centres undefined)	nt	-36.2	-59.1	nt	nt	1.7
Cc1ccc(C(=O)Nc2ncc(Cc3ccc(SC(F)F)cc3)s2)cc1	1.9	32.7	-162.7	92.6*	3.3	2.2
COc1ccc(NC(=O)c2oc3ccccc3c2NC(=O)c2ccco2)c(OC)c1	3.4	1.0	11.1	-7.7	1.1	4.5
CN(C)c1ccc(-c2n(C)c3ccccc3[n+]2C)cc1	71.0*	-38.3	8.2	nt	91.2*	9.5
CN1CCN(Cc2nc3ccccc3c(=O)n2Cc2nc(-c3cccc([N+](=O)[O-])c3)cs2)CC1	-2.8	-20.6	nt	-6.4	12.6	13.2
O=C(NCc1cc([N+](=O)[O-])ccc1O)c1cccnc1Sc1ccccc1Cl	nt	-12.3	2.3	nt	nt	-2.8
Cc1cc(C(=O)N/N=C/c2ccc(C)s2)n[nH]1	nt	-67.3	-97.3	nt	nt	4.8
CCc1nnc(N/N=C/c2ccccc2F)n1N	-0.7	5.7	-28.5	10.5	9.1	101.8*
Cc1nc2ccc(NC(=O)c3cc(S(=O)(=O)N(C)c4ccccc4)ccc3Cl)cc2s1	48.8*	-29.6	-8.9	11.2	43.4*	3.9
CC(C)NC(=O)c1ccccc1NC(=O)/C=C/c1cccc([N+](=O)[O-])c1	5.6	-16.0	63.0*	28.9	0.3	-0.7
CN1/C(=C/C=N/n2cnnc2)C(C)(C)c2ccccc21	3.5	-16.1	11.0	5.4	0.4	9.1
O=C(N/N=C\c1cc(Br)ccc1O)c1ccc(S(=O)(=O)N2CCCCC2)cc1	0.3	-0.9	109.7*	69.1*	-3.5	0.3
Cc1onc(-c2ccccc2Cl)c1C(=O)OCN1C(=O)c2ccccc2C1=O	95.2*	-30.5	3.2	-1.1	4.2	6.1
CC(C)C(=O)N1CCN(c2ccccc2NC(=O)c2cccc3ccccc23)CC1	nt	-8.9	10.8	nt	nt	-5.4
N=c1ccn(Cc2cccc(F)c2)cc1	66.4*	15.9	17.4	nt	70.9*	-1.0
COc1ccccc1NC(=O)C(CC=C(Cl)Cl)C(C)=O (centres undefined)	39.1*	2.1	0.4	4.6	-6.8	4.1
c1ccc(CNc2ncnc3sccc23)cc1	nt	-23.7	22.0	nt	nt	-1.7
CC(C)c1nnc(NC(=O)CC(C)c2ccccc2)s1 (centres undefined)	nt	-48.5	-55.7	nt	nt	-0.9
Cc1ccc(OCC(=O)NCCNC(=O)c2ccc(C)nc2)cc1	nt	-3.1	-20.1	nt	nt	2.3
CC(C)Cc1cc(-c2ccco2)c(C#N)c(N)n1	1.4	-14.6	69.8*	-11.7	-2.2	-2.3
COc1ccc2[nH]c3c(NCCC4=CCCCC4)ncnc3c2c1	75.1*	-137.5	-194.8	-74.7	63.8*	20.3
Cc1ccc(-c2nc(-c3ccccc3)no2)cc1	3.7	-117.1	?	-132.3	0.7	-1.3
COCCn1c(C)cc(C(=O)CSc2nnc(C)s2)c1C	3.2	4.2	99.6*	-22.0	-3.4	2.3
CCCNC(=S)N1CCC(C(=O)c2ccc(OC)cc2)CC1	7.8	-11.6	17.1	60.1*	-1.3	-4.5
COc1ccc(C2C(C#N)=C(N)Oc3c2ccc2cccnc32)cc1OC (centres undefined)	76.3*	53.3	22.7	92.3*	77.7*	17.4
COc1ccc(-n2c(-c3ccc(Cl)cc3)c[n+]3c2CCCCC3)cc1	65.5*	-48.4	-10.7	nt	72.2*	14.5
COc1cc(NS(=O)(=O)c2ccc(NC(=S)NC(=O)CC(C)C)cc2)nc(OC)n1	-1.0	-17.3	6.9	54.5*	-1.7	-0.5
COC(=O)C1(C)CCC(C(=O)Nc2ccccc2)C1(C)C (centres undefined)	nt	nt	62.0*	nt	nt	nt
O=C(c1ccc2c(c1)OCO2)N1CCCC(c2ccccc2)C1 (centres undefined)	32.6*	-28.4	-1.5	-7.9	9.2	2.1
COc1ccc(/C=N/Nc2cc(C)nc3ccc(Br)cc23)cc1	nt	-54.8	99.9*	nt	nt	1.7
